For five compounds, z-score and composite z-score results are on record in PubChem BioAssay.

Test [1] in a line: compound effects on lung adenocarcinoma cell viability – A549, calcein-AM fluorescence, 48 h, basal, profiling panel (AID 1162). Also: test concentration not given here. The conditions noted are these: higher = more signal.
Test [2] can be described thus: compound effects on differentiated 3T3-L1 adipocyte viability – cell-based, 3T3-L1 adipocytes, calcein-AM fluorescence, 48 h, basal, profiling panel (AID 1163). Also: test concentration not given here. The conditions noted are these: 3T3-L1 adipocytes viability, higher = more signal.
The nature of test [3]: compound effects on hepatocellular carcinoma cell viability – HepG2, calcein-AM fluorescence, 48 h, basal, profiling panel (AID 1164). Also: test concentration not given here. The conditions noted are these: higher = more signal.
The nature of test [4]: compound effects on multiple myeloma cell viability – MM1S, calcein-AM fluorescence, 48 h, basal, profiling panel (AID 1165). Also: test concentration not given here. The conditions noted are these: higher = more signal.
Test [5] can be described thus: calcein-AM signal in unstimulated myeloma cells – cell-based, calcein-AM fluorescence, 48 h, PK04 Diversity Set, profiling panel (AID 1166).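 Also: cells grown under basal conditions without added stimulus; test concentration not given here.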 The conditions noted are these: RPMI8226 myeloma viability, higher = more signal.
A short description of test [6]: JC-1 mitochondrial signal, unstimulated HepG2 cells – cell-based, JC-1 fluorescence, 24 h, 100 nL compound, profiling panel (AID 1167). Also: test concentration not given here. The conditions noted are these: HepG2 mitochondrial potential, higher = more signal.
Test [7] can be described thus: JC-1 mitochondrial signal, unstimulated adipocytes – cell-based, JC-1 fluorescence, 3T3-L1 adipocytes, 24 h, 100 nL compound, profiling panel (AID 1168). Also: test concentration not given here. The conditions noted are these: JC-1 mitochondrial fluorescence, higher = more signal, called active from +8 up or from −8 down.
Test [8] is described as follows: JC-1 mitochondrial signal, unstimulated myeloma cells – cell-based, JC-1 fluorescence, RPMI8226, 24 h, 100 nL compound, profiling panel (AID 1169). Also: test concentration not given here. The conditions noted are these: JC-1 mitochondrial potential fluorescence, higher = more signal.
Test [9] is described as follows: JC-1 mitochondrial signal, unstimulated MM1S myeloma – cell-based, JC-1 fluorescence, 24 h, 100 nL compound, profiling panel (AID 1170). Also: test concentration not given here. The conditions noted are these: MM1S mitochondrial potential, higher = more signal.
A short description of test [10]: resazurin metabolic signal in A549 cells – cell-based, resazurin fluorescence, 24 h, PK04 Diversity Set, profiling panel (AID 1171). Also: test concentration not given here. The conditions noted are these: A549 viability, higher = more signal, called active from +8 up or from −8 down. In general terms: The colour change of resazurin is a common sign of viable cells or microbes.
A short description of test [11]: resazurin metabolic signal in HepG2 cells – cell-based, resazurin fluorescence, 24 h, PK04 Diversity Set, profiling panel (AID 1172). Also: test concentration not given here. The conditions noted are these: HepG2 viability, higher = more signal.
A short description of test [12]: budding yeast growth changes without added modifier – OD600, strain BY4716, 24 h, basal condition, primary screen (AID 1173). The conditions noted are these: S. cerevisiae BY4716 growth, OD600, 24 h; higher = more signal, called active from +8 up or from −8 down.
A short description of test [13]: viability profiling in MM1S myeloma cells – cell-based, resazurin fluorescence, basal, 24 h, PK04 Diversity Set, profiling panel (AID 1174). Also: test concentration not given here. The conditions noted are these: higher = more signal, called active from +8 up or from −8 down.
Test [14] has as its target Dihydroorotate dehydrogenase (quinone), mitochondrial (Plasmodium falciparum (isolate 3D7)) (UniProt Q08210). Nature of the test: inhibition of P. falciparum DHODH – biochemical, C-terminal His tag, absorbance 600 nm, primary screen (AID 1175).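 Also: recombinant parasite enzyme with a five histidine tag at its C terminus; test concentration not given here.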 The conditions noted are these: PfDHODH enzyme, DCIP absorbance 600 nm; higher = more signal, called active from +8 up or from −8 down.

A short description of test [15]: inhibition of PAO1 biofilm formation – strain PAO1, LB-PBS medium, absorbance 600 nm, primary screen (AID 1176). Also: test concentration not given here. The conditions noted are these: P. aeruginosa PAO1 growth/biofilm, A600, 12 h; higher = more signal.
The nature of test [16]: growth modulation of vineyard yeast isolate – strain RM11-1a, OD600, basal, 24 h, primary screen (AID 1177).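 Also: cultures grown under basal conditions with no added stressor; test concentration not given here.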 The conditions noted are these: S. cerevisiae RM11-1a growth, OD600, 24 h; higher = more signal, called active from +8 up or from −8 down.
Test [17] can be described thus: growth of efflux-deficient E. coli DRC39 – strain DRC39, OD650, 24 h, E. coli filamentation inducers, primary screen (AID 1178).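 Also: growth measured as culture turbidity by optical density at 650 nm; test concentration not given here.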 The conditions noted are these: E. coli DRC39 acrAB, higher = more signal, called active from +8 up or from −8 down.
Test [18] in a line: growth of efflux-deficient E. coli DRC39 – strain DRC39, OD650, 48 h, E. coli filamentation inducers, primary screen (AID 1179).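 Also: screen aims at cell division blockers that make cells filament.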 The conditions noted are these: E. coli DRC39 delta-acrAB growth, higher = more signal, called active from +8 up or from −8 down.
Test [19] in a line: viability profiling in RPMI8226 myeloma cells – cell-based, resazurin fluorescence, basal, 24 h, PK04 Diversity Set, profiling panel (AID 1180).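 Also: RPMI8826 multiple myeloma cell line at 5000 cells per well; test concentration not given here.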 The conditions noted are these: higher = more signal.
Test [20] addresses E3 ubiquitin-protein ligase XIAP (Homo sapiens) (UniProt P98170). As to the kind of experiment: small molecules binding XIAP protein – biophysical, small-molecule microarray, fluorescence 635 nm, primary screen (AID 1181).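 Also: score merges 667 nm emission and signal to noise over triplicate slides.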 The conditions noted are these: higher = more signal.

Activity calls are given as the source filed them. Unless noted, no rule for the calls is given here.

Dihydroorotate dehydrogenase (quinone), mitochondrial (Plasmodium falciparum (isolate 3D7)), sequence (Q08210 whole entry, looked up): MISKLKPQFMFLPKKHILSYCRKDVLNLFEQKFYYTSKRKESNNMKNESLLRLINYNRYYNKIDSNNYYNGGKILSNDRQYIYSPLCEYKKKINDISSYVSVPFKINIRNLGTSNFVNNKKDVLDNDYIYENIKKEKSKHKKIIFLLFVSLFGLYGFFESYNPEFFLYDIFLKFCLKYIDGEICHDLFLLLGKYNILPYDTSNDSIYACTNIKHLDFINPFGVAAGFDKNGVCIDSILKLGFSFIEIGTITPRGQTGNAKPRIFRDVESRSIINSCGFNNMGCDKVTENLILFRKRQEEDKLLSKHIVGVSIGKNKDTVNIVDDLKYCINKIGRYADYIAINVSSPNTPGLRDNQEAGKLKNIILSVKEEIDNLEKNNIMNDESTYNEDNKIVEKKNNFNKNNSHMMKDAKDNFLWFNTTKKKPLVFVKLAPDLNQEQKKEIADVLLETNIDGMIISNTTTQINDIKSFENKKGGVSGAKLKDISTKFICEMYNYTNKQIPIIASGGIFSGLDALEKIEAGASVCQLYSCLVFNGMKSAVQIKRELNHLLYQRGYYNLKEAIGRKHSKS
E3 ubiquitin-protein ligase XIAP (Homo sapiens), sequence (P98170 whole entry, looked up): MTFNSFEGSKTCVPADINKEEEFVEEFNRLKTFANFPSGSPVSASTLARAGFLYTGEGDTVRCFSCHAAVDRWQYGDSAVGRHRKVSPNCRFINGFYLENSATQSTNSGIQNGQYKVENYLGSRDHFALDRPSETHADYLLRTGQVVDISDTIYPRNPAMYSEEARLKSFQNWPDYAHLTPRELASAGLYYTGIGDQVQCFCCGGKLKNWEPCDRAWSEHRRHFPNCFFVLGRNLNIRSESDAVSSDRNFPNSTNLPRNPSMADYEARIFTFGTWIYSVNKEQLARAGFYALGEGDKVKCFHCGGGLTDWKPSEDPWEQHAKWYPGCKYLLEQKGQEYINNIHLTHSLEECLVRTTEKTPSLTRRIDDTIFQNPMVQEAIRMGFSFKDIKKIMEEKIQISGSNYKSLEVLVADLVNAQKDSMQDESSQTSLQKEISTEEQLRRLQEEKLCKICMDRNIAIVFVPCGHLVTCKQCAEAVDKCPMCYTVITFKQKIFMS

Consider `O=C(NCCCCCNC(=O)/C(Cc1ccccc1)=N/O)OCc1ccccc1`, for which the z-score in [1] was 1.54; in test [2] it was 0.989; in test [3] it was -0.756; in test [4], -0.781; in test [5], 0.476; in test [6], -0.348. In addition, the z-score in test [7] is 0.627 (inactive); in test [8] it was 0.567; in [9], -0.877; in [10], 0.766 (inactive); in [11], 0.619; in test [12], -3.54 (inactive). The z-score in test [13] was 0.63 (inactive); in test [15], 0.695 (inactive); in [16], -1.21 (inactive); in [17], 1.92 (inactive); in [18], 1.42 (inactive); in test [19], 1.09. The composite z-score was -0.713 (inactive) in [14] and -0.253 in test [20].

As to `COc1cc(CO)cc(I)c1O[C@H]1C=C(C(=O)NCCO)C[C@@H](NCc2ccc(F)cc2)[C@@H]1O`, the z-score is 0.56 in test [1]; 0.385 in test [2]; 2.22 in test [3]; -2.35 in test [4]; -0.456 in test [5]; 0.871 in test [6]. In addition, the z-score in test [7] was -0.389 (inactive); in test [8], -0.251; in [9], -2.07; in test [10] it was -0.183 (inactive); in test [11], -0.205; in test [12], -3.76 (inactive). Also, the z-score in test [13] was -1.29 (inactive); in test [15], 0.507 (inactive); in test [16], 0.0419 (inactive); in test [17], 0.988 (inactive); in test [18] it was 0.878 (inactive); in [19] it was -0.512. Besides, the values for the composite z-score in test [14] and in [20] were 0.969 (inactive) and -0.101, respectively.

For `C=CC[C@@]1(C(=O)N2CCOCC2)N=C(c2ccc(OCCCO)cc2)O[C@@H]1c1ccccc1CN=[N+]=[N-]`, the z-score in [1] is 1.42; in [2], 0.563; in test [3], 1.09; in test [4], -0.909; in test [5] it was -0.697; in test [6], 1.97. Moreover, the z-score in test [7] is -0.212 (inactive); in test [8], -0.838; in [9], -0.845; in test [10], 0.278 (inactive); in test [11], 0.0491; in [12], 0.0155 (inactive). Moreover, the z-score was 0.118 (inactive) in [13]; 0.137 (inactive) in [15]; -0.109 (inactive) in test [16]; -0.0245 (inactive) in [17]; 0.443 (inactive) in test [18]; -0.052 in test [19]. Also, the composite z-score is 0.159 (inactive) in test [14] and 0.184 in [20].

In the case of `COc1ccc(NC(=O)O[C@H]2[C@H](OC(=O)Nc3ccccc3)[C@@H](OC(=O)Nc3ccccc3)[C@@H](OC)O[C@@H]2CO)cc1`, the z-score is -1.42 in [1]; 0.635 in test [2]; -1.17 in test [3]; -1.18 in test [4]; -2.26 in [5]; -0.107 in [6]. Also, the z-score in [7] was -0.261 (inactive); in [8], -0.765; in test [9], -1.06; in test [10] it was -2.97 (inactive); in [11], -1.58; in [12] it was 0.559 (inactive). Moreover, the z-score in [13] is -2.86 (inactive); in [15] it was 0.304 (inactive); in test [16], 2.89 (inactive); in test [17], 0.717 (inactive); in [18], -0.141 (inactive); in [19], -1.61. Besides, the composite z-score in [14] is 1.1 (inactive); in [20], 0.131.

Consider `O=c1n(-c2ccccc2)c(=O)n2n1CC(COc1ccccc1)=C([C@H](O)CCc1ccccc1)[C@@H]2CO`, for which the z-score in test [1] is -0.0498; in test [2], 0.725; in [3] it was 0.787; in test [4], -1.44; in test [5], -2.34; in test [6], -1.2. Moreover, the z-score is 0.0027 (inactive) in [7]; 0.0482 in [8]; -1.98 in test [9]; -0.962 (inactive) in test [10]; -0.633 in test [11]; -2.28 (inactive) in [12]. Moreover, the z-score in test [13] is -0.83 (inactive); in test [15] it was -0.0126 (inactive); in test [16] it was -3.02 (inactive); in test [17] it was 1.24 (inactive); in test [18] it was 0.395 (inactive); in [19], -0.0454. Further, the figures for the composite z-score in test [14] and in test [20] were -1.09 (inactive) and -0.472, respectively.
